From PubChem BioAssay (NCATS) come the findings set out here.

Each structure is given as a SMILES string. Inconclusive results are not listed. Some compounds were tested as several samples or in several runs, with calls that do not always agree. The source made the active and inactive calls. Unless noted, the call rests on the fitted dose curve; in most records, active means well fitted curve in the direction sought with a large enough effect; inconclusive means small, poorly fitted or top-dose-only effect, or another doubt; inactive means no such curve, though single readings can be large; an effect the other way counts as inactive or inconclusive.

A short description of assay [1]: Cytotoxicity counterscreen for inhibitors of SARS-CoV-2 cell entry (AID 1645845; calls by dose curve; further: nearly all actives have a fitted effect of over 50% in size; further: potency means the concentration at half of the fitted maximal effect). Conditions: outcome: dose series up to 57.1 µM unless noted. In short, it runs like this:
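48 h compound treatment (after 1 h preincubation), HEK293-ACE2 cells, 37 C/5% CO2; ATP luminescence endpoint; normalized to cell wells and media blanks.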

The nature of assay [2]: Primary qHTS to identify inhibitors of SARS-CoV-2 cell entry (AID 1645846; calls by dose curve; further: nearly all actives have a fitted effect of over 45% in size; further: potency means the concentration at half of the fitted maximal effect). To be noted: SARS-CoV-2 pseudovirus cell entry assay, luminescence; activity change, negative = inhibition: at 57.1 µM (top of the series) unless noted. In short, it runs like this:
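HEK293 cells stably expressing human ACE2, pre-treated 1 h with compound, then infected with MLV particles pseudotyped with Wuhan-Hu-1 spike (C-terminal 19-aa truncation). Luciferase luminescence after 48 h at 37 °C, normalised to spike PP and bald PP.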
Background: In qHTS, concentration-response curves come from the screen itself.

Assay [3] in a line: Primary qHTS for inhibitors of nuclear receptor binding SET domain protein 2 (NSD2) in an RCH-ACV wild type WT cells (2C) (AID 1645877). Further: nearly all actives have a fitted effect of over 70% in size. Further: potency means the concentration at half of the fitted maximal effect.
Assay [4] is described as follows: Primary qHTS for inhibitors of nuclear receptor binding SET domain protein 2 (NSD2) in an isogenic RCH-ACV NSD2 p.E1099K mutant (9B) (AID 1645876). Further: nearly all actives have a fitted effect of over 70% in size. Further: potency means the concentration at half of the fitted maximal effect.
In assay [5] the target is Glutathione peroxidase 1 (Homo sapiens) (UniProt P07203). In words: Primary qHTS Assay for Inhibitors of Recombinant Selenoprotein Glutathione Peroxidase 1 (GPX1) (AID 1845191). Further: nearly all actives have a fitted effect of over 65% in size. The procedure, abridged:
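10 nM GPX1 + cpd, 30 min RT; start w/ 1 mM GSH, 0.5 mM cumene hydroperoxide, 0.5 mM NADPH, 100 nM GR, 0.01% BSA; buffer 50 mM Tris-HCl pH 7.5, 2 mM EDTA, 150 mM NaCl; Fl 340/450, 0 & 15 min.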

Assay [6] is described as follows: qHTS assay to identify inhibitors of the type 1 interferon - major histocompatibility complex class I in skeletal muscle: Counter screen cell viability and HiBit confirmation (AID 1347412). Further: potency means the concentration at half of the fitted maximal effect. On activity change, negative = inhibition: on the % scale 0 is the no-effect control and ±100 the full control effect. On all read-outs here: nearly all actives have a fitted effect of over 60% in size. To be noted: iHSKM muscle cells + IFN-b, HiBiT or CellTiter-Glo, 24 h; for activity change, negative = inhibition: at 45.9 µM (top of the series). In short, it runs like this: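 CRISPR HLA-B*08:01-HiBit immortalized human myoblasts (C25cl48) stimulated with 4 ng/ml IFN-beta and compounds (12-point 1:3, top 46 uM final) for 24 h at 37 C. Duplicate plates read by HiBit lytic luminescence or CellTiter Glo ATP.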

Assay [7] is described as follows: qHTS Assay for Lipid Storage Modulators (AID 1519; calls by dose curve; on activity change, negative = inhibition: on the % scale 0 is the no-effect control and ±100 the full control effect). Conditions: Drosophila S3 cells, BODIPY lipid droplet/cell ratio, laser cytometry, cells loaded with oleic acid. The procedure, abridged: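 Cells seeded at 5,000 per well were treated with compounds over a concentration series and loaded with oleic acid (400 uM, as added). Lipid droplet fluorescence (488 nm excitation, 500-530 nm channel) was read by laser-scanning cytometry and normalized to 20 uM Triacsin C.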

Assay [8] can be described thus: Confirmatory qHTS to identify inhibitors of SARS-CoV-2 cell entry (AID 1645844; calls by dose curve; further: potency means the concentration at half of the fitted maximal effect; nearly all actives have a fitted effect of over 45% in size). The procedure, abridged:
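Luminescence from a luciferase reporter, read 48 hr after pseudotyped-particle addition, gives entry signal, normalised to spike-bearing PP wells and bald PP lacking fusion protein wells. Cells are Expi293F stably expressing human ACE2, compound-pretreated 1 hr.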

Assay [9] is described as follows: VSVG counterscreen qHTS to identify inhibitors of SARS-CoV-2 cell entry (AID 1645847; calls by dose curve; further: potency means the concentration at half of the fitted maximal effect; nearly all actives have a fitted effect of over 65% in size). The procedure, abridged: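 HEK293-ACE2 cells (Expi293F, human ACE2) pretreated 1 h with compound, then infected with MLV-based VSV-G pseudotyped particles for 48 h at 37 C; luciferase luminescence normalized to VSV-G PP and bald PP wells.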

Glutathione peroxidase 1 (Homo sapiens), sequence (P07203 whole entry, looked up): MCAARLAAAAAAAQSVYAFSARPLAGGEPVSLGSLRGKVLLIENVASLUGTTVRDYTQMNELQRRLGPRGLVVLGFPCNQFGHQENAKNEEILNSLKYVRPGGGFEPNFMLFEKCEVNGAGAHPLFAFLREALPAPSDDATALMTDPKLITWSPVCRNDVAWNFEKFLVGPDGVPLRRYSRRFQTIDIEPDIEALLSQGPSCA

As to `Cn1c(COP(=O)(NCCBr)NCCBr)cnc1[N+](=O)[O-]`, the Potency entry in assay [1] is “inactive”. Further, the activity change, negative = inhibition in [2] is -15%. Besides, the Potency in assay [3] is 18.6 µM (active).
As for `CCCCCCC(C)(C)c1cc(O)c2c(c1)OC(C)(C)C1CC=C(CO)C[C@H]21` (some centres not stated), the Potency entry in assay [1], in assay [4], in assay [3] and in assay [5] was “inactive” throughout. The activity change, negative = inhibition in assay [2] was -8.86%. For the same molecule, the Potency in assay [6] (Viability) is 35.2 µM (active).
`CC1(C)CC[C@]2(NC(=O)C(C)(F)F)CC[C@]3(C)[C@H](C(=O)C=C4[C@@]5(C)C=C(C#N)C(=O)C(C)(C)[C@@H]5CC[C@]43C)[C@@H]2C1`: the Potency in assay [2] was 1 µM (active); in assay [3], 7.42 µM (active); in [6] (HiBiT), 1.57 µM (active).
For `CC(=O)OC[C@H]1O[C@@H]([S-])[C@H](OC(C)=O)[C@@H](OC(C)=O)[C@@H]1OC(C)=O.CC[PH+](CC)CC.[Au]`, the Potency in assay [1] was 3.16 µM (active); in [2] it was 1.26 µM (active); in [4], 0.742 µM (active); in assay [3] it was 0.742 µM (active); in assay [6] (HiBiT) it was 1.11 µM (active).
With `CC(=O)O[C@@]12CO[C@@H]1C[C@H](O)[C@@]1(C)C(=O)[C@H](O)C3=C(C)[C@@H](O)C[C@@](O)([C@@H](OC(=O)c4ccccc4)[C@H]21)C3(C)C`, the Potency entry in [1] and in [4] was “inactive” each time.
`O=C1CC(c2ccc(O)cc2)Oc2cc(O)cc(O)c21` (configuration not stated): the activity change, negative = inhibition in [7] (at 57.5 µM (top of the series)) is 9.01% (inactive). Also, the results for the max response in assay [7] (measured here: cell count channel max response) and in assay [7] (measured here: lipid channel max response) were -5.6% and 4.14%, respectively.
Take `Cc1[nH]ncc1-c1cc2nc([C@@H]3CC4CCN3CC4)[nH]c(=O)c2s1`: the figures for the Potency in assay [4], in assay [3] and in assay [6] (HiBiT) were 2.35 µM (active), 0.934 µM (active) and 4.43 µM (active), respectively. Also, the Potency entry in assay [5] is “inactive”. For the same molecule, the activity change, negative = inhibition in assay [6] (Viability) was 15.9% (inactive).
As to `COC(=O)[C@]12CCC(C)(C)C[C@H]1[C@H]1C(=O)C=C3[C@@]4(C)C=C(C#N)C(=O)C(C)(C)[C@@H]4CC[C@@]3(C)[C@]1(C)CC2`, the Potency is 2.82 µM (active) in assay [1], 1 µM (active) in [2], 5.9 µM (active) in assay [3] and 1.57 µM (active) in [6] (HiBiT).
In the case of `C[C@@H](C1CC[C@@]2(O)C3=CC(=O)[C@@H]4C[C@@H](O)[C@@H](O)C[C@]4(C)[C@H]3CC[C@]12C)[C@H](O)CCC(C)(C)O` (some centres not stated), the Potency result in assay [1], in [4], in [3] and in assay [5] was “inactive” throughout.
Turning to `CC(N[C@H]1C[C@@H]1c1ccccc1)c1ccc2c(c1)OCCO2` (some centres not stated), the Potency result in assay [1], in assay [4], in [3] and in assay [5] was “inactive” throughout. In addition, the activity change, negative = inhibition in assay [2] is -4.37%.
On to `COC[C@H]1OC(=O)c2coc3c2[C@@]1(C)C1=C(C3=O)[C@@H]2CC[C@H](O)[C@@]2(C)C[C@H]1OC(C)=O`, for which the Potency result in assay [1] and in [5] was “inactive” throughout. Moreover, the Potency in assay [4] was 13.2 µM (active); in [3], 11.8 µM (active).
With `O=C(O)CNC(=O)C1C(=O)N(C2CCCCC2)C(=O)N(C2CCCCC2)C1=O`, the Potency entry in assay [1], in assay [4] and in [5] was “inactive” throughout. Further, the activity change, negative = inhibition in [2] was -12.5%.
Regarding `COC12C(COC(N)=O)C3=C(C(=O)C(C)=C(N)C3=O)N1CC1C2N1C` (configuration not stated), the Potency result in assay [1] and in [5] was “inactive” throughout. The Potency in assay [4] is 1.66 µM (active); in [3], 1.05 µM (active).
With `Cc1c(N)nc([C@H](CC(N)=O)NC[C@@H](N)C(N)=O)nc1C(=O)N[C@H](C(=O)N[C@@H](C)[C@H](O)[C@@H](C)C(=O)N[C@@H](C(=O)NCCc1nc(-c2nc(C(=O)NCCC[S+](C)C)cs2)cs1)[C@@H](C)O)C(O[C@H]1O[C@H](CO)[C@H](O)[C@@H](O)[C@H]1O[C@H]1O[C@H](CO)[C@@H](O)[C@H](OC(N)=O)[C@@H]1O)c1cnc[nH]1` (some centres not stated), the Potency is 0.0341 µM (active) in [8], 1.12 µM (active) in assay [2] and 0.0341 µM (active) in assay [9]. Besides, the Potency entry in assay [1], in assay [4] and in [5] was “inactive” each time. Also, in [2], the activity change, negative = inhibition was -97.2%.
Consider `C[C@@H]1CC[C@@]2(OC1)O[C@H]1C[C@H]3[C@@H]4CC=C5C[C@@H](O[C@@H]6O[C@H](CO)[C@@H](O[C@@H]7O[C@@H](C)[C@H](O)[C@@H](O)[C@H]7O)[C@H](O)[C@H]6O[C@@H]6O[C@@H](C)[C@H](O)[C@@H](O)[C@H]6O)CC[C@]5(C)[C@H]4CC[C@]3(C)[C@H]1[C@@H]2C`, for which the Potency result in [1] is “inactive”. In addition, the Potency is 12.6 µM (active) in assay [2]; 2.35 µM (active) in [4]; 3.32 µM (active) in assay [3]; 22.2 µM (active) in [6] (HiBiT); 17.6 µM (active) in assay [6] (Viability).
As for `CC(C)[C@]12O[C@H]1[C@@H]1O[C@@]13[C@@]1(C)CCC4=C(COC4=O)[C@@H]1C[C@@H]1O[C@@]13C2=O`, the Potency in [8] was 0.271 µM (active); in assay [9] it was 0.341 µM (active); in assay [4], 0.0372 µM (active); in assay [3] it was 0.0332 µM (active); in [6] (HiBiT) it was 0.0497 µM (active). In addition, the activity change, negative = inhibition in assay [2] was -93.1%; in assay [6] (Viability), 4.52% (inactive).
